Among the data in PubChem BioAssay AID1259418 (Broad Institute, 2018) are max activity values, retold here.

The assay in a line: T. gondii growth inhibition with IFN-gamma, dose response, cell-based, ME49Luc, HeLa, luciferase, 72 h (AID 1259418). The note with it: T. gondii ME49Luc in IFN-y HeLa, active compounds read low, -100% = high-dose IFN-γ control wells.

Hit rate of the full screen: of about 3,400 compounds, about 840 (25%) were called active. Roughly 11% stayed inconclusive and do not appear here. Only a sample is shown. Potency and affinity values are given separately. Unmarked numbers belong to inactive results.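 The calls were made as follows: active = fitted half-maximal concentration of signal decrease at or below twice the sample's top tested concentration; inconclusive = flat curve between -70 and -30 percent, or poor fit; inactive = flat within 30 percent, signal rise, or potency above limit.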

As for `CCc1ccc(S(=O)(=O)N2CCC[C@@H]2C(=O)NCCc2csc(C)n2)cc1`, the max activity (at 19.5 µM unless noted) is -9.49% [at 0.35 µM]. With `CC(C)(C)c1ccc(S(=O)(=O)N2CCC[C@@H]2C(=O)NCCc2csc(-c3ccccc3)n2)cc1`, the max activity (at 19.5 µM unless noted) was -14.7% [at 0.16 µM]. In the case of `Cc1cc(C)c(S(=O)(=O)N2CCC[C@@H]2C(=O)NCCc2csc(-c3ccccc3)n2)cc1C`, for the setting “at 19.5 µM unless noted”, the max activity is -22.5%. For `O=C(NCCc1csc(-c2ccccc2)n1)[C@H]1CCCN1S(=O)(=O)c1cccc(Cl)c1`, for the setting “at 19.5 µM unless noted”, the max activity is -25.7%. On the same count and under the same terms, for `Cc1nc(CCNC(=O)[C@H]2CCCN2S(=O)(=O)c2ccc(Cl)s2)cs1` the value was 12.6% [at 0.16 µM]. Still for that read-out and setting: for `Cc1cc(C)cc(C(=O)N2CCC[C@@H]2C(=O)NCCc2csc(-c3ccccc3)n2)c1` the value was -12.7%; for `COc1ccc(CNC(=O)Nc2ccc(-c3nc(-c4ccc(C)cc4C)co3)cc2)cc1`, 20.3% [at 1.35 µM]. Same read-out and setting: for `Cc1oc(-c2ccccc2)nc1CSc1nc2c(c(=O)[nH]1)CN(Cc1ccc(F)cc1)CC2` the value was 22.6% [at 0.35 µM]; for `Cc1ccc(-c2coc(-c3ccc(NC(=O)C4CCCCC4)cc3)n2)cc1`, 55.5%. Turning to `Cc1ccc(-c2coc(-c3ccc(NC(=O)c4cccc(C)c4)cc3)n2)cc1`, the max activity (at 19.5 µM unless noted) was 70.3% [at 10 µM]. On the same count and under the same terms, then `Cc1ccc(-c2nc(Cn3nnc(-c4nc(-c5ccccc5Br)no4)c3C)c(C)o2)cc1`, with -6.98% [at 5 µM]; and `Cc1ccccc1C(=O)N1CSC[C@@H]1C(=O)NCCc1csc(-c2ccccc2)n1`, with -16.3%. For the molecule `COc1ccccc1-c1noc(C2CCCN2C(=O)Cc2c[nH]c3ccccc23)n1` (configuration not stated), the max activity (at 19.5 µM unless noted) is -7.96% [at 0.35 µM]. Turning to `COc1ccccc1-c1noc(C2CCCN2C(=O)c2ccc3cc[nH]c3c2)n1` (configuration not stated), the max activity (at 19.5 µM unless noted) was 14.5% [at 10 µM].

As to `CCn1nccc1C(=O)Nc1ccc2c(c1)CCC(=O)N2C`, for the setting “at 19.5 µM unless noted”, the max activity is 24.4%. On the same count and under the same terms, for `COC[C@@H]1CN(CC2CC2)C[C@@]12CCN(CCc1ccccc1)C2` the value was -8.78% [at 2.6 µM]. With `CCOC(=O)CSc1nc(NCc2ccc(Cl)cc2)c2ccccc2n1`, the max activity (at 19.5 µM unless noted) is 29.6%. For the molecule `CCOC(=O)C1CCN(c2nc(-c3ccc(Cl)cc3)nc3ccccc23)CC1`, the max activity (at 19.5 µM unless noted) was 17% [at 0.35 µM]. Same read-out and setting: for `O=C(Cn1c(=O)c(S(=O)(=O)c2ccccc2)cc2ccccc21)NCc1ccccc1` the value was -8.55% [at 2.6 µM]. For `O=C(NC1CCCC1)N1[C@@H]2CNC[C@H]1C2c1ccc(-c2cccnc2)cc1` (some centres not stated), the max activity (at 19.5 µM unless noted) is 19.4%.

With `c1ccc(-c2ccc([C@H]3[C@H]4CNC[C@@H]3N4Cc3cc(-c4ccccc4)on3)cc2)cc1`, the max activity (at 19.5 µM unless noted) was 49.3% [at 10 µM]. Still for that read-out and setting: for `Cc1ccc2c(c1)cc(S(=O)(=O)c1ccccc1)c(=O)n2CC(=O)NC(C)C` the value was -9.24% [at 0.16 µM].

Take `O=C(Nc1ccc(-c2nc(-c3cccc(Br)c3)co2)cc1)Nc1ccccc1F`: the max activity (at 19.5 µM unless noted) is 6.98%. Same read-out and setting: then `COc1ccccc1-c1nc(Cn2nnc(-c3nc(-c4cccnc4)no3)c2C)c(C)o1`, with 10.3% [at 0.16 µM]. On the same count and under the same terms, for `CCC(CC)C(=O)N1CCC2(CC1)Nc1ccc(Cl)cc1-n1cccc12` the value was 9.15% [at 0.68 µM]; for `O=C(CC1CCCCC1)N1CCC2(CC1)Nc1ccc(Cl)cc1-n1cccc12`, 7.76% [at 0.35 µM]. Same read-out and setting: then `COc1ccc(CC(=O)N2CCC3(CC2)Nc2ccc(Cl)cc2-n2cccc23)cc1`, with 5.66% [at 2.6 µM]; and `O=C(CC1CCCC1)N1CCC2(CC1)Nc1ccc(Cl)cc1-n1cccc12`, with -10.7% [at 0.16 µM]. `O=C(c1ccc(Cl)cc1)N1CCC2(CC1)Nc1ccc(Cl)cc1-n1cccc12`: under “at 19.5 µM unless noted”, the max activity is -6.42% [at 0.35 µM]. Consider `Cc1ccc(C(=O)N2CCC3(CC2)Nc2ccc(Cl)cc2-n2cccc23)cc1`, for which the max activity (at 19.5 µM unless noted) was 8.29% [at 0.35 µM]. With `Cc1ccc2c(c1C)-n1cccc1C1(CCN(C(=O)C3CCCCC3)CC1)N2`, for the setting “at 19.5 µM unless noted”, the max activity is -20.8% [at 0.16 µM].

As for `CC(C)C(=O)N1CCC2(CC1)Nc1ccc(Cl)cc1-n1cccc12`, the max activity (at 19.5 µM unless noted) was 15.6% [at 0.68 µM].

For the molecule `CCc1onc(C)c1C1CCCN1Cc1cn(CC)c2ccc(OC)cc12` (configuration not stated), the max activity (at 19.5 µM unless noted) was -10.8% [at 0.35 µM]. `CSc1cccc(NC(=O)Nc2ccc(-c3nc(-c4ccccc4)co3)cc2)c1`: the max activity (at 19.5 µM unless noted) is 76%. For the molecule `Fc1ccc(F)c(CN2[C@@H]3CNC[C@H]2C3c2ccc(-c3ccncc3)cc2)c1` (some centres not stated), the max activity (at 10 µM) is 23.7% and the max activity (at 21 µM) is 49%.

Take `COc1ccc(CCC(=O)N2CCC3(CC2)Nc2ccc(C)c(C)c2-n2cccc23)cc1`: under “at 19.5 µM unless noted”, the max activity was -4.87% [at 0.68 µM]. With `O=C(CC1N=C2c3ccccc3N=C(SCc3ccccc3Cl)N2C1=O)NCc1ccc2c(c1)OCO2` (configuration not stated), the max activity (at 19.5 µM unless noted) was 24.9% [at 0.16 µM]. The same measure, in the same setting: for `CCc1ccc(N2CCC(C(=O)NCCc3c[nH]c4ccc(Cl)cc34)C2=O)cc1` (configuration not stated) the value was -15.5% [at 0.16 µM]; for `Cc1ccc2[nH]cc(CCNC(=O)C3CCN(c4ccc(Cl)cc4)C3=O)c2c1` (configuration not stated), 23.3% [at 10 µM]; for `Cc1ccccc1C(=O)N1CCC2(CC1)Nc1ccc(C)c(C)c1-n1cccc12`, -10.8% [at 5 µM]. As to `Cc1ccccc1C(=O)N1CCC2(CC1)Nc1ccc(Cl)cc1-n1cccc12`, the max activity (at 19.5 µM unless noted) was -3.44%. Consider `O=C(c1ccccc1Cl)N1CCC2(CC1)Nc1ccc(Cl)cc1-n1cccc12`, for which, for the setting “at 19.5 µM unless noted”, the max activity is 6.15% [at 1.35 µM].

Turning to `Cc1ccc2c(c1C)-n1cccc1C1(CCN(C(=O)c3ccccc3Cl)CC1)N2`, under “at 19.5 µM unless noted”, the max activity was -6.73% [at 0.35 µM]. Same read-out and setting: then `CCOc1ccccc1C(=O)N1CCC2(CC1)Nc1cc(OC)ccc1-n1cccc12`, with 12% [at 2.6 µM]; and `CCOc1ccc(C(=O)N2CCC3(CC2)Nc2ccc(Cl)cc2-n2cccc23)cc1`, with 11.3% [at 0.68 µM]. The same measure, in the same setting: for `Cc1ccc(-c2coc(-c3ccc(NC(=O)NCc4ccc(F)cc4)cc3)n2)c(C)c1` the value was -6.17% [at 0.16 µM].

Take `CN(Cc1ccccn1)C(=O)C1=NOC2(CCN(S(=O)(=O)c3ccc(F)cc3)C2)C1` (configuration not stated): where the note is “at 19.5 µM unless noted”, the max activity is 35.3%. Take `COc1ccc(-c2nc3c(s2)CN(C(=O)Nc2ccc(C)cc2Cl)CC3)cc1OC`: for the setting “at 19.5 µM unless noted”, the max activity is -9.18% [at 0.35 µM]. On to `COc1ccccc1-c1nc(Cn2nnc(-c3nc(-c4cccc(Cl)c4)no3)c2C)c(C)o1`, for which the max activity (at 19.5 µM unless noted) was 8.57% [at 0.35 µM].

Regarding `NC(=O)C1(N2CCCCC2)CCN(c2ncc(NC(=O)c3ccc(F)cc3)cc2C(=O)O)CC1`, under “at 19.5 µM unless noted”, the max activity was -7.63% [at 10 µM]. On to `Cc1ccc(C)c(-c2coc(-c3ccc(NC(=O)Nc4ccc5c(c4)OCCO5)cc3)n2)c1`, for which the max activity (at 19.5 µM unless noted) is 196% [at 5 µM].

Take `CCc1nc(OCC(=O)Nc2ccc(OC)cc2OC)c2ccccc2n1`: under “at 19.5 µM unless noted”, the max activity is -16.2% [at 0.35 µM].

With `CCOC(=O)CSC1=Nc2ccccc2C2=NC(CC(=O)NCc3ccccc3)C(=O)N12` (configuration not stated), the max activity (at 19.5 µM unless noted) is -17% [at 0.16 µM]. `CCOc1ccccc1-c1noc(-c2nnn(Cc3nc(-c4cccc(C)c4)oc3C)c2C)n1`: the max activity (at 19.5 µM unless noted) is -4.72% [at 5 µM]. Same read-out and setting: for `N#C[C@H]1[C@H](c2ccc(C#Cc3cccc(F)c3)cc2)[C@@H](CO)N1C(=O)C1CCOCC1` the value was 33.1%; for `N#C[C@@H]1[C@H](c2ccc(C#Cc3cccc(F)c3)cc2)[C@H](CO)N1C(=O)C1CCOCC1`, 26.4% [at 10 µM]; for `COc1cccc(-c2nc3c(s2)CN(C(=O)NC2CCCCC2)CC3)c1`, -6.7%. On the same count and under the same terms, for `Cc1ccc(-c2noc(-c3nnn(Cc4nc(-c5ccc(C)cc5)oc4C)c3C)n2)cc1` the value was 8.64%; for `COc1ccc(-c2nc(Cn3nnc(-c4nc(-c5cc(OC)cc(OC)c5)no4)c3C)c(C)o2)cc1`, 4.11% [at 0.35 µM]; for `COc1ccc(-c2nc(Cn3nnc(-c4nc(-c5cccs5)no4)c3C)c(C)o2)cc1`, 7.54% [at 0.16 µM]. On the same count and under the same terms, then `COc1ccc(-c2nc(Cn3nnc(-c4nc(-c5ccc(C)cc5)no4)c3C)c(C)o2)cc1`, with 4.22% [at 0.16 µM]; and `CCOc1ccccc1-c1noc(-c2nnn(Cc3nc(-c4ccc(C)cc4)oc3C)c2C)n1`, with -5.47% [at 1.35 µM]. `Cc1cccc(-c2nc(Cn3nnc(-c4nc(-c5ccccc5)no4)c3C)c(C)o2)c1`: the max activity (at 19.5 µM unless noted) is 4.79% [at 0.68 µM].

Regarding `COc1ccc(-c2nc(Cn3nnc(-c4nc(-c5ccccc5OC)no4)c3C)c(C)o2)cc1`, for the setting “at 19.5 µM unless noted”, the max activity was -5.44% [at 1.35 µM]. The same measure, in the same setting: for `Cc1ccc(-c2noc(-c3nnn(Cc4nc(-c5cccc(C)c5)oc4C)c3C)n2)cc1` the value was 7.12% [at 0.68 µM].

For the molecule `CN(C)C(=O)c1ccc2nnc3ncn(Cc4ccccc4)c3c2c1`, the max activity (at 19.5 µM unless noted) was -17.6% [at 10 µM].

For the molecule `COc1ccc(CCNc2nc(SCc3ccc(Cl)cc3)nc3ccccc23)cc1OC`, the max activity (at 19.5 µM unless noted) was 9.35% [at 1.35 µM]. In the case of `COc1nc2c(c(C)nn2-c2ccccc2)c(C)c1CCC(=O)NCCc1c[nH]c2ccccc12`, the max activity (at 19.5 µM unless noted) was 7.44%. Regarding `O=C(Nc1c(C(=O)N2CCCC2)[nH]c2ccccc12)c1ccc(Cl)cc1`, the max activity (at 19.5 µM unless noted) was 30.4% [at 10 µM]. Turning to `O=C(CCC1N=C2c3ccccc3N=C(SCc3cc(=O)n4ccccc4n3)N2C1=O)NCc1ccco1` (configuration not stated), the max activity (at 19.5 µM unless noted) was 26.1% [at 1.35 µM]. On the same count and under the same terms, for `CCc1nc(OCC(=O)Nc2cc(OC)ccc2OC)c2ccccc2n1` the value was -25% [at 2.6 µM].
